# Measurements reported in PubChem BioAssay.
# Values joined by “and” are separate entries in the source; they are usually repeats but may differ in a detail not shown here. Equal values may be shown once. Results filed as inconclusive are left out. Active and inactive are the calls of the source.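 How the source made its calls, unless noted: active means thallium flux through the channel raised or lowered by more than 3 SD from vehicle-only wells, actives on both sides; inactive means the rest.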
# Tests used:
# [1] = signal quenchers or enhancers, Cy5 substrate/SSB – biochemical, NIH Clinical Collection, E. coli SSB, artefact control for HCV NS3 helicase inhibitor project (AID 743268; call rule not given here); conditions: Cy5-oligo bound E. coli SSB, fluorescence interference
# [2] = test system: Hepatitis C virus NS3 helicase; assay: blockers of NS3h binding to DNA – biochemical, fluorescence polarization, NIH Clinical Collection, primary screen (AID 743270; call rule not given here); conditions: NS3 helicase binding to Cy5-dT15 DNA, stronger effect = higher value, concentration not given here
# [3] = biological target: Single-stranded DNA-binding protein (Escherichia coli (strain K12)) (UniProt P0AGE0); assay: SSB-ssDNA binding inhibitors – biochemical, fluorescence polarization, NIH Clinical Collection, counter-screen for HCV NS3 helicase inhibitor project (AID 743271; in the data active means inhibition above about 28%); conditions: E. coli SSB-DNA binding, stronger effect = higher value, concentration not given here
# [4] = compounds distorting NS3 helicase fluorescence signal – biochemical, NIH Clinical Collection, artefact control for HCV NS3 helicase inhibitor project (AID 743272; call rule not given here;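 further: HCV NS3 helicase with a Cy5 labelled single stranded DNA probe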); conditions: fluorescence interference counterscreen, HCV NS3 helicase assay; stronger effect = lower value
# F380Y/beta1 = assay: BK channel mutant inhibitors and activators – cell-based, U2OS BacMam, thallium flux, beta subunits, selectivity assay, profiling panel (AID 1259406); conditions: U2OS BacMam BK variants, at 30 µM;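 further: initial slope of Thallos dye fluorescence rise after thallium is added; log ratio against the mean of 0.3% DMSO vehicle wells on the same plate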
# F380Y/beta4 = assay: as above; conditions: U2OS BacMam BK variants, at 30 µM
# [5] = biological target: Calcium-activated potassium channel subunit alpha-1 (Homo sapiens) + Leucine-rich repeat-containing protein 26 (Homo sapiens) (UniProt Q12791+Q2I0M4); assay: as above; conditions: U2OS BacMam BK variants, F380Y/Slo1WT/gamma1, at 30 µM
# Sequence of Calcium-activated potassium channel subunit alpha-1 (Homo sapiens) + Leucine-rich repeat-containing protein 26 (Homo sapiens) (Q2I0M4 whole entry, looked up, one chain of several): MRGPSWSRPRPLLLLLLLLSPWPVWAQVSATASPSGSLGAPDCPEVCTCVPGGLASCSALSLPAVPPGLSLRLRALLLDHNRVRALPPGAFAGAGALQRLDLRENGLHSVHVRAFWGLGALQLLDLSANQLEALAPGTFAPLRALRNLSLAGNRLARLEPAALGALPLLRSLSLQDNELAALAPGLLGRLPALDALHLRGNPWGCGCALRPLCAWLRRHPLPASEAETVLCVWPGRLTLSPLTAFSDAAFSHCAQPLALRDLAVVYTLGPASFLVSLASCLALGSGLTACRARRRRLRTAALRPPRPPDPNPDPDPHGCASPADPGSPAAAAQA
# R275C/beta4 = assay: as above; conditions: U2OS BacMam BK variants, at 30 µM
# R275C/Slo1WT/beta2 = assay: as above; conditions: U2OS BacMam BK variants, at 30 µM
# [6] = viability loss in pontine glioma line – cell-based, SU-DIPG-XVII, MIPE5.0, CellTiter-Glo, qHTS, dose response (AID 1347060; cut-off not given, nearly all actives have AC50 up to about 26 µM;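 on AC50: cells exposed to compound for 48 hours before viability readout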); conditions: CellTiter-Glo ATP luminescence
# [7] = viability loss in pontine glioma line – cell-based, SU-DIPG-XIII, MIPE4.0, CellTiter-Glo, qHTS, dose response (AID 1347061; cut-off not given, nearly all actives have AC50 up to about 37 µM;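 further: cells exposed to compound for 48 hours before readout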); conditions: CellTiter-Glo ATP luminescence
# [8] = viability loss in pontine glioma line – cell-based, SU-DIPG-IV, MIPE4.0, CellTiter-Glo, qHTS, dose response (AID 1347063; cut-off not given, nearly all actives have AC50 up to about 30 µM;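 further: compound exposure lasted 48 hours before the viability readout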); conditions: CellTiter-Glo ATP luminescence
# [9] = growth inhibition of DIPG cells – cell-based, MIPE5.0 library, qHTS (AID 1347068; cut-off not given, nearly all actives have IC50 up to about 30 µM); conditions: SU-DIPG-XXV viability
# [10] = test system: Aerobactin synthetase IucA (Klebsiella pneumoniae); assay: inhibition of K. pneumoniae IucA enzyme – biochemical, Tocris library, absorbance (AID 1345561; call rule not given here;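 further: 100% = enzyme without compound and 0% = no enzyme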); conditions: purified IucA enzyme assay, absorbance (OD) read-out; stronger effect = lower value;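 tested at 8 µM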
# [11] = growth inhibition of DIPG cells – cell-based, MIPE4.0 library, CellTiter-Glo luminescence, qHTS (AID 1347066; cut-off not given, nearly all actives have AC50 up to about 30 µM;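 further: cells exposed to compound for 48 hours before readout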); conditions: SU-DIPG-VI viability, CellTiter-Glo ATP luminescence
# [12] = growth inhibition, single agent or in combination, cell-based, chromothripsis tumors, cisplatin or BGB combos (AID 1671449; in the data active means inhibition above about 80%;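 further: cells exposed for 96 hours; 0% = vehicle DMSO and 100% = killing by high DMSO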); conditions: LFS_MB_P medulloblastoma cells
# [13] = growth inhibition, single agent and combos, cell-based, chromothripsis tumors, cisplatin or BGB combos (AID 1671450; in the data active means inhibition above about 80%;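 further: cells exposed to compound for four days; 0% = vehicle DMSO and 100% = cell killing by high DMSO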); conditions: HDN33 neuroblastoma cells, stronger effect = higher value
# [14] = growth inhibition, single agents and combos, HTB85, cell-based, BGB or cisplatin IC20 combos, synergistic combos for chromothripsis tumors (AID 1671453; in the data active means inhibition above about 80%;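 further: cells exposed for 96 hours before readout; 0% = vehicle DMSO and 100% = high DMSO killing control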); conditions: HTB85 osteosarcoma cells, drug combinations, stronger effect = higher value
# [15] = growth inhibition, MDA-MB-436, cell-based, BGB or cisplatin combos, synergistic combos for chromothripsis tumors (AID 1671458; call rule not given here;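 further: cells exposed for 96 hours; 0% = vehicle DMSO and 100% = killing by high DMSO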); conditions: MDA-MB-436 breast carcinoma growth inhibition, drug combinations, stronger effect = higher value
# [16] = BT084 cell growth, single and combined drugs, ICGC_MB145, cisplatin and BGB IC40 combos (AID 1671461; in the data active means inhibition above about 80%;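 further: cells exposed to drugs for 96 hours; 0% = vehicle DMSO and 100% = high DMSO full killing control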); conditions: BT084 medulloblastoma cells, drug combinations, stronger effect = higher value
# [17] = at 0.5 µM, stronger effect = higher value
# [18] = measured here: combination with BGB IC20, at 0.005 µM
# [19] = measured here: combination with BGB IC40, at 0.005 µM
# [20] = measured here: combination with BGB IC40, at 0.05 µM
# [21] = measured here: combination with cisplatin, at 0.5 µM, stronger effect = higher value
# [22] = measured here: combination with cisplatin, at 5 µM, stronger effect = higher value
# [23] = measured here: with BGB IC20 combination, at 0.5 µM
# [24] = measured here: with cisplatin IC20 combination, at 0.5 µM
# [25] = measured here: with BGB IC20, at 0.5 µM
# [26] = measured here: with BGB IC20, at 5 µM
# [27] = measured here: with cisplatin IC20, at 0.5 µM
# [28] = measured here: with cisplatin IC20, at 5 µM
# [29] = measured here: BGB combination, at 0.5 µM
# [30] = measured here: BGB combination, at 5 µM
# [31] = measured here: cisplatin combination, at 0.5 µM
# [32] = measured here: cisplatin combination, at 5 µM
# [33] = cisplatin combination, at 0.5 µM
# [34] = measured here: BGB IC40 combination 0.05 uM, at 0.05 µM
smiles,measurement,setting,value
CCN(CC)CCOC(=O)C(O)(c1ccccc1)c1ccccc1,fluorescence ratio,[1],0.99 (inactive)
same,inhibition,[2],-1.19% (inactive)
same,inhibition,[3],-0.87% (inactive)
same,fluorescence ratio,[4],0.98 (inactive)
same,log fold change Tl+ flux,F380Y/beta1,-0.00425 (inactive)
same,log fold change Tl+ flux,F380Y/beta4,0.0464 (inactive)
same,log fold change Tl+ flux,[5],-0.0223 (inactive)
same,log fold change Tl+ flux,R275C/beta4,0.00187 (inactive)
same,log fold change Tl+ flux,R275C/Slo1WT/beta2,-0.00361 (inactive)
c1ccc2c(c1)Nc1ccccc1S2,fluorescence ratio,[1],0.96 (inactive)
same,inhibition,[2],1.53% (inactive)
same,inhibition,[3],5.12% (inactive)
same,fluorescence ratio,[4],0.95 (inactive)
same,log fold change Tl+ flux,F380Y/beta1,0.0323 (inactive)
same,log fold change Tl+ flux,F380Y/beta4,-0.0296 (inactive)
same,log fold change Tl+ flux,[5],-0.0274 (inactive)
same,log fold change Tl+ flux,R275C/beta4,-0.0162 (inactive)
same,log fold change Tl+ flux,R275C/Slo1WT/beta2,0.00584 (inactive)
NC1=NC(=O)C(c2ccccc2)O1 (configuration not stated),fluorescence ratio,[1],1.02 (inactive)
same,inhibition,[2],2.77% (inactive)
same,inhibition,[3],1.44% (inactive)
same,fluorescence ratio,[4],0.93 (inactive)
same,log fold change Tl+ flux,F380Y/beta1,-0.0441 (inactive)
same,log fold change Tl+ flux,F380Y/beta4,0.00709 (inactive)
same,log fold change Tl+ flux,[5],-0.0447 (inactive)
same,log fold change Tl+ flux,R275C/beta4,-0.0245 (inactive)
same,log fold change Tl+ flux,R275C/Slo1WT/beta2,0.0857 (active)
COc1cccc([C@@]2(O)CCCC[C@@H]2CN(C)C)c1,log fold change Tl+ flux,F380Y/beta1,-0.0211 (inactive)
same,log fold change Tl+ flux,F380Y/beta4,-0.0244 (inactive)
same,log fold change Tl+ flux,[5],-0.0312 (inactive)
same,log fold change Tl+ flux,R275C/beta4,-0.00931 (inactive)
same,log fold change Tl+ flux,R275C/Slo1WT/beta2,0.0567 (inactive)
CN1C(=O)COc2c(C(=O)NC3CN4CCC3CC4)cc(Cl)cc21 (configuration not stated),fluorescence ratio,[1],1.03 (inactive)
same,inhibition,[2],2.77% (inactive)
same,inhibition,[3],3.75% (inactive)
same,fluorescence ratio,[4],1.02 (inactive)
same,outcome,[6],inactive
same,outcome,[7],inactive
same,outcome,[8],inactive
same,outcome,[9],inactive
same,log fold change Tl+ flux,F380Y/beta1,0.0287 (inactive)
same,log fold change Tl+ flux,F380Y/beta4,0.0243 (inactive)
same,log fold change Tl+ flux,[5],0.0336 (inactive)
same,log fold change Tl+ flux,R275C/beta4,-0.016 (inactive)
same,log fold change Tl+ flux,R275C/Slo1WT/beta2,-0.0098 (inactive)
Nc1ccncc1,remaining activity,[10],127% (inactive)
NN=C(N)N,remaining activity,[10],98% (inactive)
same,outcome,[6],inactive
same,outcome,[9],inactive
O=P1(NCCCl)OCCCN1CCCl (configuration not stated),outcome,[6],inactive
same,outcome,[7],inactive
same,outcome,[11],inactive
same,outcome,[9],inactive
same,inhibition,[12]; [17],-12.1% (inactive) and -23.4% (inactive)
same,inhibition,[12]; [18],-22%
same,inhibition,[12]; [19],-15% and -23.6%
same,inhibition,[12]; [20],-22.5% and -36.7%
same,inhibition,[12]; [21],-34.3% and -30.8%
same,inhibition,[12]; [22],-44% and -49.9%
same,inhibition,"[13]; BGB combo, at 5 µM",-18.3% and -55.5%
same,inhibition,[13]; at 0.5 µM,2.74% (inactive) and -43.1% (inactive)
same,inhibition,"[13]; cisplatin combo, at 5 µM",-14.3% and -32.8%
same,inhibition,[13]; [23],36.5% and -51.2%
same,inhibition,[13]; [24],-4.58% and -35.3%
same,inhibition,"[13]; single agent, at 5 µM",-24.7% and -29.3%
same,inhibition,[14]; at 0.5 µM,-11.8% (inactive) and -20.1% (inactive)
same,inhibition,[14]; [25],-26.1% and -41.8%
same,inhibition,[14]; [26],-16.8% and -29.8%
same,inhibition,[14]; [27],9.75% and -12.8%
same,inhibition,[14]; [28],1.05% and -46.6%
same,inhibition,"[14]; single agent, at 5 µM",-10.4% and -9.47%
same,inhibition,[15]; at 0.5 µM,-32.5% (inactive) and -17.3% (inactive)
same,inhibition,[15]; [29],-44.8% and -19%
same,inhibition,[15]; [30],-38% and -30.9%
same,inhibition,[15]; [31],-35.4% and -19.9%
same,inhibition,[15]; [32],-21.1% and -24.7%
same,inhibition,[16]; at 0.5 µM,-13.2% (inactive) and -8.24% (inactive)
same,inhibition,[16]; [33],-6.37% and -25.6%
same,inhibition,"[16]; cisplatin combination, at 5 µM",-50% and -9.28%
same,inhibition,[16]; [34],1.93% and -27.2%
same,inhibition,"[16]; single agent, at 5 µM",-32% and -16.6%
Oc1cc(Cl)ccc1Oc1ccc(Cl)cc1Cl,fluorescence ratio,[1],1.01 (inactive)
same,inhibition,[2],2.27% (inactive)
same,inhibition,[3],-0.48% (inactive)
same,fluorescence ratio,[4],0.91 (inactive)
same,log fold change Tl+ flux,F380Y/beta1,-0.302 (active)
same,log fold change Tl+ flux,F380Y/beta4,-0.429 (active)
same,log fold change Tl+ flux,[5],-0.0387 (inactive)
same,log fold change Tl+ flux,R275C/beta4,0.0409 (inactive)
same,log fold change Tl+ flux,R275C/Slo1WT/beta2,-0.125 (active)
Cn1c(CCCC(=O)O)nc2cc(N(CCCl)CCCl)ccc21,AC50,[6],20.9 µM (active)
same,outcome,[11],inactive
same,outcome,[9],inactive
same,inhibition,[12]; [17],-19.5% (inactive)
same,inhibition,[12]; [18],-18.2%
same,inhibition,[12]; [19],-30.6%
same,inhibition,[12]; [20],-11.9%
same,inhibition,[12]; [21],-29.9%
same,inhibition,[12]; [22],-14.2%
same,inhibition,"[13]; BGB combo, at 5 µM",-27.8%
same,inhibition,[13]; at 0.5 µM,-43.6% (inactive)
same,inhibition,"[13]; cisplatin combo, at 5 µM",-18.8%
same,inhibition,[13]; [23],-46.1%
same,inhibition,[13]; [24],-39.8%
same,inhibition,"[13]; single agent, at 5 µM",-57.4%
same,inhibition,[14]; at 0.5 µM,-34.4% (inactive)
same,inhibition,[14]; [25],-54.6%
same,inhibition,[14]; [26],-12.9%
same,inhibition,[14]; [27],-48.5%
same,inhibition,[14]; [28],-38%
same,inhibition,"[14]; single agent, at 5 µM",-20%
same,inhibition,[15]; at 0.5 µM,-25.9% (inactive)
same,inhibition,[15]; [29],-33%
same,inhibition,[15]; [30],-23.4%
same,inhibition,[15]; [31],-31%
same,inhibition,[15]; [32],-8.45%
same,inhibition,[16]; at 0.5 µM,-12.4% (inactive)
same,inhibition,[16]; [33],-15.3%
same,inhibition,"[16]; cisplatin combination, at 5 µM",-29.8%
same,inhibition,[16]; [34],-6.48%
same,inhibition,"[16]; single agent, at 5 µM",-11.8%
N#CC(C#N)=Cc1ccc(O)c(O)c1,remaining activity,[10],122% (inactive)
